About 79,000 compounds went through this panel and 15% of them were active in at least one assay; those are over-represented in the sample as a whole. A number with no mark means an inactive call. The source made the active and inactive calls. Cut-off read from the data, not from the text of the source: active = growth inhibition above about 70%; inactive = the rest.
How the values were obtained:
[1] = NCI Yeast Anticancer Drug Screen. Data for the rad50 strain (AID 155);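 note: 0% = growth of vehicle-only cultures of the same strain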; conditions: S. cerevisiae rad50 strain growth inhibition, active compounds read high
How it was run: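 A DNA repair-deficient yeast mutant serves as the test organism; compound-induced growth inhibition is calculated against vehicle-treated cells.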

[2] = NCI Yeast Anticancer Drug Screen. Data for the mec2-1 strain (AID 157); conditions: S. cerevisiae mec2-1 strain, active compounds read high
How it was run: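 Yeast mec2-1 mutant treated with compound. Readout: growth inhibition vs vehicle controls.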

[3] = NCI Yeast Anticancer Drug Screen. Data for the sgs1 mgt1 strain (AID 161);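 note: 0% = growth of cultures given vehicle only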; conditions: S. cerevisiae sgs1 mgt1 strain, active compounds read high
How it was run: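 Mutant yeast exposed to compound; growth scored against vehicle-only wells.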

[4] = NCI Yeast Anticancer Drug Screen. Data for the cln2 rad14 strain (AID 165);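 note: 0% = growth equal to vehicle treated cultures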; conditions: S. cerevisiae cln2 rad14 strain, active compounds read high
How it was run: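 cln2 rad14 yeast strain; compound exposure; growth inhibition read vs vehicle controls.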

[5] = NCI Yeast Anticancer Drug Screen. Data for the bub3 strain (AID 167); conditions: S. cerevisiae bub3 mutant strain, active compounds read high
How it was run: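 Inhibition values come from growth of compound-treated mutant yeast normalised to vehicle-treated controls.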

[6] = NCI Yeast Anticancer Drug Screen. Data for the mlh1 rad18 strain (AID 175); conditions: S. cerevisiae mlh1 rad18 strain growth inhibition, active compounds read high
How it was run: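 Yeast w/ defined DNA-repair lesions; compound exposure; growth vs vehicle controls → % inhibition.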

[7] = at 5.0 µM (retest, dose inferred, filed as 0.5)
[8] = at 50.0 µM (retest, dose inferred, filed as 5.0)

| Compound | growth inhibition [1, 7] | growth inhibition [1, 8] | growth inhibition ([1]; at 50.0 µM) | growth inhibition [2, 7] | growth inhibition [2, 8] | growth inhibition ([2]; at 50.0 µM) | growth inhibition [3, 7] | growth inhibition [3, 8] | growth inhibition ([3]; at 50.0 µM) | growth inhibition [4, 7] | growth inhibition [4, 8] | growth inhibition ([4]; at 50.0 µM) | growth inhibition [5, 7] | growth inhibition [5, 8] | growth inhibition ([5]; at 50.0 µM) | growth inhibition [6, 7] | growth inhibition [6, 8] | growth inhibition ([6]; at 50.0 µM) |
| --- | --- | --- | --- | --- | --- | --- | --- | --- | --- | --- | --- | --- | --- | --- | --- | --- | --- | --- |
| CCCCCC[C@@H](O)C/C=C\CCCCCCCC(=O)OCCOC | -4% | 2% | 24.9% | -3% | 26% | 5.4% | -6% | 24% | 4.2% | 2% | -4% | 77.2% (active) | -5% | 86% (active) | 12.6% | 0% | 13% | 34.1% |
| CCCCCCCCCCCC1=NCCCN1CCCC | 10% | 99% (active) | 88.3% (active) | 0% | 99% (active) | 99.2% (active) | 26% | 100% (active) | 84.3% (active) | 4% | 99% (active) | 72% (active) | 22% | 100% (active) | 98.7% (active) | 28% | 99% (active) | 95.3% (active) |
| CC1=CC(=NC(=O)CBr)C=C/C1=N\S(=O)(=O)c1ccccc1 | 65% | 99% (active) | 56.5% | 44% | 100% (active) | 33.2% | 46% | 100% (active) | 55% | 42% | 81% (active) | 28.3% | 46% | 97% (active) | 84.5% (active) | 55% | 99% (active) | 56.1% |
| O=C(O)CCCOc1cc(-c2ccccc2F)nc2cc3c(cc12)OCO3 | 11% | 36% | 76.8% (active) | 3% | 31% | 80.8% (active) | 13% | 27% | 71% (active) | 5% | 46% | 71.3% (active) | 9% | 47% | 77.9% (active) | 7% | 52% | 54% |
| Cc1cc(O)c2c(c1)C(=O)C(c1c(C)cc3c(c1O)C(=O)C1OC1C3=O)=CC2=O (stereo not given) | 98% (active) | 96% (active) | 76.8% (active) | 99% (active) | 96% (active) | 76.2% (active) | 99% (active) | 95% (active) | 89.7% (active) | 98% (active) | 95% (active) | 79.3% (active) | 99% (active) | 95% (active) | 79.2% (active) | 98% (active) | 97% (active) | 87.8% (active) |
| S=C(SSC(=S)N1CCOCC1)N1CCOCC1 | 97% (active) | 99% (active) | 99.3% (active) | 99% (active) | 100% (active) | 99.6% (active) | 99% (active) | 99% (active) | 99.2% (active) | 61% | 99% (active) | 99% (active) | 98% (active) | 99% (active) | 99.5% (active) | 98% (active) | 99% (active) | 99.5% (active) |
| OC(c1cc(-c2ccc(Cl)cc2)nc2c(Cl)cccc12)C1CCCCN1 (stereo not given) | 73% (active) | 93% (active) | 99.8% (active) | 26% | 55% | 99.8% (active) | 93% (active) | 100% (active) | 99.9% (active) | 20% | 66% | 99% (active) | 28% | 93% (active) | 99.5% (active) | 69% | 88% (active) | 99.5% (active) |
| O=C(/C=C/c1ccccc1)CCC1C(=O)c2ccccc2C1=O | 24% | 40% | 3.25% | 10% | 33% | -9% | 14% | 42% | 1.05% | 10% | 20% | 17.8% | 12% | 51% | -12.6% | 22% | 50% | 4.6% |
| CC1=C(Cl)C[C@@H](/C(C)=C\Cl)O[C@@]1(O)C(Br)Br | 31% | 92% (active) | 91.8% (active) | 24% | 94% (active) | 93.4% (active) | 40% | 93% (active) | 93.5% (active) | 20% | 90% (active) | 91.2% (active) | 40% | 91% (active) | 92.3% (active) | 65% | 92% (active) | 15.1% |
| CC1(C)CCC[C@]2(C)[C@@H](C=O)C(C=O)=CC[C@@H]12 | 25% | 90% (active) | 91.3% (active) | 23% | 96% (active) | 90.8% (active) | 22% | 84% (active) | 88.4% (active) | 23% | 81% (active) | 90.2% (active) | 19% | 88% (active) | 90.3% (active) | 21% | 91% (active) | 86.9% (active) |

From PubChem BioAssay (NCI)
